# PLK1 PBD inh: blocks phosphopeptide binding to human PLK1 polo-box domain. P53350. Plk1 PBD binding of FITC phosphopeptide, fluorescence polarization. Potency, µM, inactives show max response, negative = inhibition, usual class: inhibitors. 360,000 tested, 2.8% active. AID 720504; further: series mostly up to about 57 µM; nearly all actives have a fitted effect of over 65% in size
# RORg inh: ROR gamma (mouse) transcription inhibition; Drosophila S2 Gal4-RORgamma UAS-luciferase reporter, 20 h; Potency, µM (top dose mostly 53.6 µM), without a hit: at the highest dose activity change, negative = inhibition, most hits filed as inhibitors; 310,000 tested, 5.4% active; AID 2551; further: nearly all actives have a fitted effect of over 60% in size
#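 Stably transfected Drosophila Schneider cells are the test system, with ROR gamma fused to Gal4 and luciferase under UAS control; luminescence is read after 20 hr of 700 uM copper sulfate induction at ambient temperature.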
# Gal4-VP16 FLuc: counter-screen for ROR gamma inhibitors: Gal4-VP16 reporter | Drosophila S2 Gal4-VP16 UAS-luciferase, luminescence, 20 h | 310,000 tested, 3.5% active | Potency, µM (series often up to 53.6 µM), inactives show top-dose activity, negative = inhibition, usual class: inhibitors;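 further: Gal4-VP16 expression switched on by copper sulfate through the metallothionein promoter; nearly all actives have a fitted effect of over 50% in size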
# Sfp PPTase inh: Sfp phosphopantetheinyl transferase inhibition; Q9F4F7; Biochemical Sfp PPTase activity, qHTS; Potency, µM, without a hit: largest response in the series, negative = inhibition, actives largely listed as inhibitors; 310,000 tested, 3.5% active;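 further: the enzyme is Sfp with the accession as filed and its product quenches rhodamine fluorescence; 0% = enzyme reaction without inhibitor and -100% = no enzyme wells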
#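 Buffer: 50 mM Hepes-Na pH 7.6, 10 mM MgCl2, 0.01% Nonidet P-40, 0.01% BSA. Enzyme 15 nM, pre-exposed to compound 15 min; substrates then added and fluorescence change tracked over 30 min.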
# ALDH1A1 block: inhibitors of human aldehyde dehydrogenase 1A1; P00352; Purified ALDH1A1, NADH fluorescence, propionaldehyde substrate; Potency, µM (doses to about 75.3 µM), without a hit: at the highest dose activity, negative = inhibition, hits mostly inhibitors; 220,000 tested, 7.3% active; AID 1030; active means well fitted inhibition curve with a large enough effect, not every such curve was filed as active; inconclusive means small, poorly fitted or top-dose-only effect, or another doubt; inactive means no such curve, though single readings can be large or run the other way;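 further: plate controls were no enzyme wells and a reference inhibitor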
# Target sequence (P00352 whole entry, looked up): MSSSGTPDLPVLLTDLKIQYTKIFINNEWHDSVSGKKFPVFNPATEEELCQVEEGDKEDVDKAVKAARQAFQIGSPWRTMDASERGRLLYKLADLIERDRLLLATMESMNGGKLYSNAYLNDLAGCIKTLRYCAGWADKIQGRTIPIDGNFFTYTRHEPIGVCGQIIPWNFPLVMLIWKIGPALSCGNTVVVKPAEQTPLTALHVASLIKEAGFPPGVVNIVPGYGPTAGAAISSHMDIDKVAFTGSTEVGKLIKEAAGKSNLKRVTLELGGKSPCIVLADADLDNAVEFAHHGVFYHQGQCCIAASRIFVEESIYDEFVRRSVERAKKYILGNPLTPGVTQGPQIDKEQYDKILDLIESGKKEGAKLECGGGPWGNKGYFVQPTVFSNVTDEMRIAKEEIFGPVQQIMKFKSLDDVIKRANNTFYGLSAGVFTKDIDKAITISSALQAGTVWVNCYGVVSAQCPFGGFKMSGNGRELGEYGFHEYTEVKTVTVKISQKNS
# * marks the source's active call; other numbers are inactive results; u = inconclusive; x = no result shown; [ ] = remark or other dose. Compounds with a hit are over-represented: about 12% of the library has one in this group of screens. Unless noted, the call rests on the fitted dose curve; in most records, active means well fitted curve in the direction sought with a large enough effect; inconclusive means small, poorly fitted or top-dose-only effect, or another doubt; inactive means no such curve, though single readings can be large; an effect the other way counts as inactive or inconclusive. Unless noted, on the % scale 0 is the no-effect control and ±100 the full control effect; potency means the concentration at half of the fitted maximal effect.
SMILES,PLK1 PBD inh,RORg inh,Gal4-VP16 FLuc,Sfp PPTase inh,ALDH1A1 block
Cc1ccc2nc(-c3ccc(NS(C)(=O)=O)cc3)cc(-c3ccccc3)c2c1,-14%,u,22µM*,6%,u
C1=C[C@H]2CCCN3CC[C@@H]([C@@H]2[C@]32CO2)[C@H]1CCOCc1ccccc1,-3%,x,x,x,x
CC(C)C(=O)NC(=S)Nc1c(Cl)ccc2nsnc12,-13%,13µM*,-2%,-13%,x
COC(=O)C1OC(=O)C2OC23[C@]2(C)C(OC(C)=O)CC4C(C)(C)C(=O)CC[C@]4(C)C2CC[C@@]13C (stereo partly drawn),x,3%,-11%,12%,-3%
O=C(N/N=C\C=C\c1ccco1)C1COc2ccccc2O1 (stereo not drawn),-14%,u,u,40µM*,x
Cc1ccsc1C(=O)N1CCC1(C)C(=O)NCCC#N (stereo not drawn),0%,x,x,x,x
O=C(OCc1cn([C@H]2C[C@H](c3ccc(Cl)cc3)N(CC3CCCCC3)C[C@@H]2O)nn1)c1ccccc1,1%,x,x,x,x
COc1ccc(C(=O)N=c2nc3ccccn3s2)cc1,u,2.2µM*,4µM*,14%,0%
COC(=O)c1sc(-c2ccc(C(C)(C)C)cc2)cc1NC(=O)CSCC(=O)O,u,-35%,-28%,-3%,x
CSc1ccc(S(=O)(=O)Nc2ccc3c(c2)OCCO3)cc1,-10%,u,u,-9%,16µM*
CCOc1ccc(Br)cc1S(=O)(=O)Nc1cccc(S(=O)(=O)N(C)C)c1,-5%,5%,0%,-8%,20µM*
Cc1cccc(C)c1NC(=O)C(c1ccccc1)N1CCC1=O (stereo not drawn),17µM*,-19%,0%,14%,1%
Cc1nc2c(OCc3ccc(OC(F)F)cc3)cccn2c1N(C)C(=O)CCC1CCCC1,2%,x,x,x,x
COC(=O)N1CCC[C@@]2(CCN(c3ccccc3)C2)C1,x,19%,11%,-1%,0%
O=C(Oc1ccc(Cl)c2cccnc12)C12CC3CC(CC(C3)C1)C2,0%,2.2µM*,3.2µM*,u,9%
COc1cc(C(=O)OCCN2CCOCC2)cc(OC)c1OC,-10%,-6%,-2%,12%,12%
COC(=O)/C=C/C(=O)Nc1cccnc1,-14%,11µM*,14%,19%,-18%
O=C(O)CCCNS(=O)(=O)c1ccc2ccccc2c1,-13%,2%,3%,-10%,3.2µM*
Cc1ccc(N/N=C(\Cc2nc3ccccc3[nH]2)c2ccccc2)cc1,u,u,u,-9%,10µM*
Cc1nn(C)c(C)c1CN(C)S(=O)(=O)c1ccc2ccccc2c1,0%,u,5µM*,10%,-3%
COc1cccc(OC)c1C(=O)NC(=S)N1CCCCC1c1cccnc1 (stereo not drawn),-16%,22µM*,-17%,-10%,x
Cc1c(CN(C)C)c2c(n1Cc1ccccc1)C(=O)c1ccc(Br)cc1-2,-6%,u,-18%,-18%,10µM*
Cc1ccc(S(=O)(=O)SC/C=C/CSS(=O)(=O)c2ccc(C)cc2)cc1,2.7µM*,x,x,x,x
CCn1ccnc1CN(C)Cc1cn(-c2ccc(C)cc2)nc1-c1ccc(F)cc1,6%,2.8µM*,16µM*,u,-4%
Cc1nn(CC(=O)OCC(=O)Nc2c(C(C)C)cccc2C(C)C)c(C)c1[N+](=O)[O-],30µM*,8%,0%,-8%,3%
SMILES,PLK1 PBD inh,RORg inh,Gal4-VP16 FLuc,Sfp PPTase inh,ALDH1A1 block
CCOc1ccc(C2C(C#N)=C(N)SC(N)=C2C#N)cc1OCC,37%,-28%,7.9µM*,u,u
CCN(C(=S)NC(=O)C1CCCC1)C1CCCCC1,-3%,4.5µM*,u,9%,-7%
CCN(CCO)C1CC(=O)N(c2ccccc2C)C1=O (stereo not drawn),-4%,4µM*,3.5µM*,-72%,3.5µM*
COc1cc(-c2nc(-c3ccc4c(c3)-c3ccccc3S4(=O)=O)c(-c3ccccc3)[nH]2)cc(OC)c1O,2%,u,4.5µM*,10%,-4%
CCOc1ccc(NC(=S)NCc2cccnc2)cc1,-5%,-14%,14%,13%,4%
CC(/C=C/c1ccco1)=N/NC(=O)Cc1cccs1,-19%,-42%,u,-66%,2.8µM*
Cn1c(=O)c2c(nc(N3CCN(c4ccccn4)CC3)n2Cc2ccccc2Cl)n(C)c1=O,-11%,-6%,-12%,10%,1.1µM*
CC1=Nc2cccc3cccc(c23)N1,-3%,13µM*,-20%,u,0%
COc1ccc(C=NNc2nc3ccccc3s2)cc1,-17%,x,x,x,x
O=C(NCCNC(=O)c1ccccc1Br)c1cccnc1,-9%,x,x,10%,x
Cc1ccc(C(c2nnnn2CCc2ccccc2)N2CCC(C)CC2)cc1 (stereo not drawn),-3%,u,14µM*,0%,1%
O=C(CN1CCN(Cc2ccccc2)CC1)Nc1cccc(Cl)c1,-5%,-31%,0%,11%,x
Cc1ccc(-c2nc(NC(=O)CSc3nnc4scc(-c5ccccc5)n34)ns2)cc1,u,u,u,35µM*,x
CC(C)(C)c1csc(NC(=O)Cn2c(=O)oc3ccccc32)n1,27µM*,44%,-2%[0.365 µM],-13%,u
c1ccc(Cc2nnc3sc(-c4ccc5c(c4)OCCO5)nn23)cc1,-7%,25%,7%,u,u
COc1cc(/C=C2/SC(=NCc3ccccc3)N(Cc3ccccc3)C2=O)ccc1O,11%,-1%,2%,6%,2.2µM*
O=c1c(-c2ccccc2)nc2cnc(Oc3ccccc3)nc2n1Cc1cccs1,x,4%,3%,16%,u
COC(=O)c1cc(-c2ccccc2)sc1N,21µM*,30%,16%,40µM*,u
Cc1cc(C)cc(NC(=O)c2ccccc2CC[N+](=O)[O-])c1,-1%,43%,u,14%,2.8µM*
O=C1CCC=C1[C@@H](O)CCc1ccccc1,x,-16%[10 µM],-1%[10 µM],3%,8%[13.5 µM]
CCOc1ccc(NC(=O)n2ncc3c(C)cccc32)cc1,-13%,0.45µM*,1.1µM*,-2%,x
O=C(CSc1nnnn1C1CCCC1)NCc1ccc2c(c1)OCO2,-6%,23%,-4%,19%,20µM*
CN(Cc1nc(-c2ccncc2)no1)S(=O)(=O)c1ccccc1,u,2.5µM*,9%,-3%,7%

# Screening data as filed in PubChem.
